Screening data deposited in PubChem BioAssay by Sanford-Burnham Center for Chemical Genomics.
CYP2C9 inh: blocks human cytochrome P450 2C9; AID 777; inhibition, % at 5 µM; CYP2C9 Supersomes, luciferin-H conversion, luminescence; P11712; 20% of 96,000 active;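 active means blocking of liver enzyme CYP2C9 beyond about 50% at 5 µM, limit read from the data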
CYP2C9 act: increases human cytochrome P450 2C9 activity; recombinant CYP2C9, luciferin-H conversion, luminescence; hits give high values; factor 1 = untreated enzyme, 0 = blocked; 1.4% of 96,000 active; P11712; activation factor at 5 µM;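 active means activation factor of 2 or more for CYP2C9 at a 5 µM dose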
PLAP activator: activates human placental alkaline phosphatase. activation fold at 20 µM. purified PLAP enzyme, luminescent substrate read-out; hits give high values. 1.2% of 96,000 active; in the data active means activation fold above about 2
CYP2C19 act: increases human CYP2C19 enzyme activity; P33261; recombinant CYP2C19, luciferin-H EGE luminescence; hits give high values; 0 = fully inhibited enzyme, 1 = untreated enzyme; activation factor at 5 µM; 96,000 tested, under 10 active; AID 1025;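 active means activation factor of at least 2 at 5 µM in the primary screen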
Target sequence (P33261 whole entry, looked up): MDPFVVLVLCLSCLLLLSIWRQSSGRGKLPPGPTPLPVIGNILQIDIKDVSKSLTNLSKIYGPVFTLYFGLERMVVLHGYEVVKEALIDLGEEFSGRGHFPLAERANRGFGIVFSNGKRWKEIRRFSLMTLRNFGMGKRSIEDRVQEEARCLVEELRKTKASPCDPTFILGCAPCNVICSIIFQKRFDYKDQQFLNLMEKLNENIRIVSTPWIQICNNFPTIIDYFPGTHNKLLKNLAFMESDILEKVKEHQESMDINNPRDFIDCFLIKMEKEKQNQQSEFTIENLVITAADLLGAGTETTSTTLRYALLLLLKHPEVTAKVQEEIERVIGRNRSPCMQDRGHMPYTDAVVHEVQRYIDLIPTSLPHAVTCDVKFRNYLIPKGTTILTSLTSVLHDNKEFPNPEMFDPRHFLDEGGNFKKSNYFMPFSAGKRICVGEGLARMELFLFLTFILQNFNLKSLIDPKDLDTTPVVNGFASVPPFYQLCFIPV
CYP2C19 inhib: blocks human cytochrome P450 2C19. CYP2C19 Supersomes, luciferin-H EGE luminescence, 30 min. inhibition, % at 5 µM. 21% of 96,000 active. AID 778;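 active means CYP2C19 inhibition above a set limit at 5 µM in the primary screen, cut at about 50% in these data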
Each line names hits and unclear results; the compound was inactive in the other large screens. Rows were chosen to be rich in hits. Some 31% of all compounds tested hit in one or more screens of this group.

O=c1oc2ccccc2cc1-c1nnc(NCc2ccco2)s1	none
CS(=O)(=O)N1CCC(C(=O)Nc2ccc3c(c2)OCCO3)CC1	none
COc1ccc(NC(=S)NCCc2ccccc2)c(OC)c1	CYP2C19 inhib 90
CCOC(=O)C1=C(C)NC(SCC(=O)Nc2nc(C)cs2)=C(C#N)C1c1cccs1 (centres undefined)	CYP2C9 inh 96, CYP2C19 inhib 85
Cc1ccc(OCCCn2c(=O)sc3ccccc32)cc1	none
Cc1ccc(CCNC(=O)c2ccc(CS(=O)(=O)Cc3ccccc3F)o2)cc1	CYP2C9 inh 97.7, CYP2C19 inhib 75.1
COc1ccccc1-c1nnc(SCc2nc3ccccc3[nH]2)n1C	CYP2C19 inhib 80
O=C(NCCc1c[nH]c2ccccc12)C1Cc2ccccc2CN1C(=O)c1ccco1 (centres undefined)	CYP2C9 inh 63, CYP2C19 inhib 95
Nc1nc(CN2CCN(c3ccccc3F)CC2)nc(Nc2ccccc2)n1	CYP2C9 inh 77.4
COc1ccc(Cn2nnnc2C(c2ccncc2)N2CCOCC2)cc1 (centres undefined)	CYP2C9 inh 77.7, CYP2C19 inhib 90.3
O=C1CC(N2CCN(c3cccc(C(F)(F)F)c3)CC2)C(=O)N1c1ccccc1F (centres undefined)	CYP2C9 inh 84
CC(C)(C)C1CCc2c(C(=O)N/N=C/c3cccs3)csc2C1 (centres undefined)	CYP2C9 inh 63.0
Cc1occc1-c1nnc(SCC(=O)NCCc2ccccc2)n1Cc1ccccc1	CYP2C9 inh 55
O=C(CSc1nnc2sc3ccccc3n12)NCc1ccco1	CYP2C9 act 2.9
CC1(C(=O)CSc2n[nH]c(-c3ccccc3Cl)n2)CCC(=O)O1 (centres undefined)	none
Cc1ccc(NC(=O)Nc2cccs2)c(Cl)c1	none
COc1ccc(S(=O)(=O)N2CC3C4C=CC(C4)C3C2)cc1 (centres undefined)	CYP2C19 inhib 58.2
COn1c(SC2CCCCC2)nc2ccccc2c1=O	CYP2C9 inh 82, CYP2C19 inhib 78
O=C(CCc1nc(-c2ccccc2F)no1)NCCc1ccccc1Cl	CYP2C9 inh 56, CYP2C19 inhib 80
O=C(CSc1nnc(-c2cccs2)n1-c1ccccc1)Nc1ccccc1	none
COC(=O)c1c(C)[nH]c(C(=O)CSc2nnnn2-c2ccccc2)c1C	none
CCOc1ccc(S(=O)(=O)NCCC(=O)OCN2C(=O)c3ccccc3C2=O)cc1	CYP2C19 inhib 70
CN(Cc1ccccc1)c1oc(-c2ccco2)nc1C#N	CYP2C9 inh 62.0, CYP2C19 inhib 58.8
COc1ccc(C(c2nnnn2Cc2cccs2)N2CCN(c3ccccc3F)CC2)cc1 (centres undefined)	CYP2C9 inh 90.2, CYP2C19 inhib 92.0
CCC(=O)c1cc2c(cc1NC(=O)C(C)C)OCCO2	none
COc1ccc(NC(=O)C2CC(=O)n3cnnc3S2)cc1 (centres undefined)	none
COc1ccc(NC(=O)OC(C)C)cc1	none
Cc1cc(C)n(-c2nc3c(c(=O)[nH]c(=O)n3C)n2Cc2cccc(Br)c2)n1	CYP2C19 inhib 55
CCOC(=O)c1cccc(NC(=O)CSc2nnc(-c3ccoc3C)n2CCOC)c1	CYP2C9 inh 89, CYP2C19 inhib 83
CCOC(=O)c1c(C=O)c(C)n(Cc2ccccc2Cl)c1C	CYP2C9 inh 93.5, CYP2C19 inhib 98.5
CN(C)c1ccnc(Oc2ccc(C(C)(C)C)cc2)c1C#N	none
CCn1c(CNc2ccc(F)cc2)nnc1SCC(=O)N1CCCc2ccccc21	CYP2C19 inhib 63
CC(C)(C)N(NC(=O)Nc1ccc(Cl)cc1)C(=O)c1ccccc1	none
Nc1nc(SCC(=O)NC2CCCCC2)[nH]c(=O)c1-c1ccccc1	none
CC(Cc1ccccc1)N/C=C1\CC(=O)NC1=O (centres undefined)	none
CCNC(=O)CN(c1ccc(CC)cc1)S(C)(=O)=O	none
CCCCCC(/C=N/Nc1ccc(S(=O)(=O)N2CCOCC2)cc1[N+](=O)[O-])=C\c1ccccc1	CYP2C9 inh 82.1
Cc1c(NC(=O)CCC(=O)N2CCCCC2)c(=O)n(-c2ccccc2)n1C	none
Cc1nc2nc(CSc3ccc(Cl)cc3)cc(=O)n2[nH]1	CYP2C9 inh 55
Cc1ccc(SCC(=O)Nc2ccc(-c3nnc(-c4ccco4)o3)cc2)cc1	CYP2C9 inh 90
CC1c2[nH]c3ccccc3c2CCN1S(C)(=O)=O (centres undefined)	CYP2C19 inhib 98
Nn1c(COc2ccccc2)nnc1SCC(=O)O	none
Cc1cc(=O)oc(C)c1C(=O)Nc1ccc(Cl)cn1	none
COC(=O)c1[nH]c2ccc(Cl)cc2c1NC(=O)Oc1ccccc1	none
Cc1nn(C(=O)c2cccc([N+](=O)[O-])c2)c(C)c1Sc1ccccc1	none
CCOC(=O)Cn1c(C)c(Br)c(=O)c2cccc(C)c21	none
O=C(C1CCN(S(=O)(=O)c2ccc3c(c2)OCCO3)CC1)N1CCc2ccccc21	none
COc1ccc(-c2nc3cnccn3c2Nc2ccc3c(c2)OCO3)cc1	CYP2C9 inh 87, CYP2C19 inhib 88
CC(Oc1ccc2c(-c3ccccc3)cc(=O)oc2c1)C(=O)O (centres undefined)	CYP2C9 inh 74.1
CCn1c(C2CC(=O)N(Cc3ccccc3)C2)nc2ccccc21 (centres undefined)	CYP2C19 inhib 53
Nn1c(COc2cccc(Br)c2)nnc1SCC(=O)N1CCc2ccccc2C1	CYP2C19 inhib 52.1
OC1C=CSc2nc3ccccc3n21 (centres undefined)	none
CCOC(=O)c1cccc(NC(=O)C(C)N2C(=O)c3ccccc3C2=O)c1 (centres undefined)	CYP2C9 inh 96.8, CYP2C19 inhib 57.1
COc1cc2ccccc2cc1-c1nnc(COc2ccccc2)o1	none
O=C(Cn1cc2c(n1)CCCC2)Nc1cc(-c2cccc(Cl)c2)no1	CYP2C9 inh 57
CCOc1ccccc1CNC(=O)C1CCN(C(=O)c2sccc2-n2cccc2)CC1	CYP2C19 inhib 84
CCCCn1c(SCC(=O)NCc2ccco2)nnc1-c1ccoc1C	none
Cc1ccccc1NC(=O)C1c2cccc[n+]2CC(=O)N1c1c(C)cccc1C (centres undefined)	none
